In the library only some 2.4% were active in any assay of this set; here they are far more common.
TsaE inh – inhibitors of E. coli YjeE (TsaE) | P0AF67 | purified YjeE enzyme, qHTS inhibition assay | Potency, µM | 71,000 tested, 0.05% active
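Purified YjeE (10 uM) with BODIPY Texas Red-labeled ADP probe (2 uM); compounds pin-transferred, 15 min at room temperature. Binding inhibition read as decreased fluorescence polarization; ADP titration as control.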
Tau fil binding – binders of human tau filaments; recombinant tau filaments, thioflavin S fluorescence, 15 h; filaments grown with octadecylsulfate alongside compound; Potency, µM (top dose mostly 57.1 µM); 71,000 tested, 2% active; P10636; AID 596;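 further: actives lower thioflavin S fluorescence by blocking filaments or displacing dye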
Target sequence (P10636 whole entry, looked up): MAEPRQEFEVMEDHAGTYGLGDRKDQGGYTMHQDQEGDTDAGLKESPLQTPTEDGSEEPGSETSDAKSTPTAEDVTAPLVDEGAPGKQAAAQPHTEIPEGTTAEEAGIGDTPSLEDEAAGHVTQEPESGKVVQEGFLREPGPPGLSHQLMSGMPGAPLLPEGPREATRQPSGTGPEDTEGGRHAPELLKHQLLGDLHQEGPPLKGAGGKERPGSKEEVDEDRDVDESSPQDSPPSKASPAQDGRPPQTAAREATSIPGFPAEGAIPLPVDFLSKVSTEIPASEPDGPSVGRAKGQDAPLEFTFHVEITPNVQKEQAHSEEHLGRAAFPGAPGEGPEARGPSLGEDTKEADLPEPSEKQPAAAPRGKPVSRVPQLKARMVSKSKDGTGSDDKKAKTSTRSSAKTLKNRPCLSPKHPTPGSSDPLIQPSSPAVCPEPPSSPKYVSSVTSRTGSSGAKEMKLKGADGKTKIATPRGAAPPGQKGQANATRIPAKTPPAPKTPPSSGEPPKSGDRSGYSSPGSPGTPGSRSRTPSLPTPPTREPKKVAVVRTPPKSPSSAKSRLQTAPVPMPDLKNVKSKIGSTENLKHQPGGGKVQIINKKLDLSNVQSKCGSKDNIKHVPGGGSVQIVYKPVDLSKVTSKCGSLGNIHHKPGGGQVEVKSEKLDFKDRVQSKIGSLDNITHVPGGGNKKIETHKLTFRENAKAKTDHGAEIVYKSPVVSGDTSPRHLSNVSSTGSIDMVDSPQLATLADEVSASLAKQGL
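His-tagged recombinant human tau (exons 2, 3, 10; 1 uM final) fibrillized with 30 uM sodium octadecylsulfate, 15 h at 37 C, in pH 7.4 HEPES buffer with 10 uM thioflavine S and 5 mM DTT. Reduced ThS fluorescence (450/510 nm) marks activity.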
Pol III holo inh – inhibitors of bacterial DNA polymerase III holoenzyme; Potency, µM (highest dose often 57.1 µM); AID 603; reconstituted DNA polymerase III holoenzyme replication, biochemical; 71,000 tested, 0.25% active
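Reconstituted *E. coli* holoenzyme (0.35 nM Pol III, 1 nM beta, 154 nM SSB, 2 nM primase) was preincubated with compound for 15 min at RT. Synthesis on 1.4 nM ssM13Gori ran 35 min, then was stopped with PicoGreen/EDTA and read as dsDNA fluorescence.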
Hsp90 Hop PPI – changes Hsp90-Hop TPR2A binding signal, up or down; AlphaScreen TPR2A-His6 binding biotin-Hsp90 C-terminal peptide; Potency, µM (highest dose often 57 µM); 71,000 tested, 0.44% active; active means well fitted curve in either direction with a large enough effect; inconclusive means small, poorly fitted or top-dose-only effect, or another doubt
BRCT PPI green – inhibitors of human BRCA1 BRCT-phosphoprotein interaction (green fluorophore) | P38398 | Potency, µM (highest dose often 76.9 µM), most hits filed as inhibitors | 75,000 tested, 0.05% active | BRCA1 BRCT-phosphopeptide binding, green fluorescence polarization
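Compounds were incubated for 12 min at room temperature with a complex of 100 nM fluorescein-tagged pBACH1 decapeptide and 250 nM His-tagged BRCT protein. Buffer was phosphate pH 7.3 with EDTA, DTT and Tween 20. Disruption of binding lowers the polarization signal.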
BRCT PPI red – BRCT-phosphoprotein interaction inhibition (red fluorophore); P38398; BRCT-phosphopeptide binding, red fluorescence polarization; Potency, µM (highest dose often 76.9 µM), actives largely listed as inhibitors; 75,000 tested, 0.03% active; AID 892
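Rhodamine-labelled pBACH1 10-mer (100 nM) bound to BRCT domain (100 nM) at pH 7.3; compounds incubated 12 min room temperature, polarization read. Free peptide defines full inhibition; unlabelled decapeptide titrated as control.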
Numbers stand for hits; - = inactive; ? = inconclusive; . = not tested or not shown; [ ] = remark or other dose. Unless noted, the call rests on the fitted dose curve; in most records, active means well fitted curve in the direction sought with a large enough effect; inconclusive means small, poorly fitted or top-dose-only effect, or another doubt; inactive means no such curve, though single readings can be large; an effect the other way counts as inactive or inconclusive.

SMILES | TsaE inh | Tau fil binding | Pol III holo inh | Hsp90 Hop PPI | BRCT PPI green | BRCT PPI red
Cc1ccc(C(=O)[C@@H]2[C@@H]3[C@@H](C(=O)[C@@H]4OC[C@H]3O4)[C@@H]3C=Cc4ccccc4N23)cc1 | - | 31.6µM | - | ? | . | .
CCC(C)n1cnc2c(c1=O)c1nc3ccccc3nc1n2-c1ccc2c(c1)OCCO2 (configuration not stated) | - | - | - | - | - | -
CNc1sc(C(=O)c2cccs2)c(N)c1-c1nc2ccccc2s1 | - | 5.01µM | - | ? | - | -
COc1ccc(-c2c(=O)n(OCc3ccccn3)c3ccccc3[n+]2[O-])cc1OC | - | 2.5µM | - | - | - | -
Nc1nc(N)c2[nH]cnc2n1 (tested in a mixture with another compound) | - | -[11.4 µM] | -[11.4 µM] | -[11 µM] | -[15.4 µM] | -[15.4 µM]
O=c1c2ccccc2oc2nc(-c3ccco3)n(Cc3ccccc3)c(=O)c12 | - | 20µM | - | - | - | -
CCOc1ccccc1N1CCN(S(=O)(=O)CC)CC1 | - | - | - | - | - | -
COc1cccc2cc3c(=O)n(-c4ccccc4)nc-3oc12 | - | 15.8µM | - | -[2.3 µM] | - | -
CC[C@H](NC(C)C)[C@H](O)c1ccc(O)c2[nH]c(=O)ccc12 | - | 32µM | - | - | - | -
Cc1cnc(CNc2ncnc3ccc(-c4ccc(C(=O)N(C)C)cc4)cc23)cn1 | - | - | - | - | - | -
CC(C)(C)NC[C@@H](O)COc1ccccc1C1CCCC1 | - | 12.6µM | - | - | - | -
Cc1ccc(S(=O)(=O)Nc2ccc(O)c(C(=O)O)c2)c(C)c1 | . | . | . | . | - | -
NC(=O)c1ncn([C@@H]2O[C@@H](CO)[C@@H](O)[C@H]2O)c1O | - | - | - | - | - | -
C[C@H](O)[C@H](O)[C@@H]1CNc2nc(N)[nH]c(=O)c2N1 | - | - | - | - | - | -
O=C(c1cc2nc(-c3ccco3)cc(C(F)(F)F)n2n1)N1CCN(c2ccccc2)CC1 | - | 10µM | - | - | - | -
CCCCNC(=O)C(C#N)c1nc2ccccc2nc1N1CCCC1 (configuration not stated) | - | - | - | - | - | -
CCn1c(CSc2nnc3ccccn23)nc2cc(C(=O)O)ccc21 | - | - | - | - | - | -
COC(=O)C(C#N)c1nc2ccccc2nc1N1CCCC1 (configuration not stated) | - | 16µM | - | - | - | -
Cn1c(=O)c2c(ncn2CN2CCN(Cn3cnc4c3c(=O)n(C)c(=O)n4C)CC2)n(C)c1=O | - | -[11.4 µM] | -[11.4 µM] | -[11 µM] | -[15.4 µM] | -[15.4 µM]
COc1ccc(-c2cc(=O)c3ccccc3s2)cc1 | - | 25.1µM | - | - | - | -
CCn1c(CSc2nnc(-c3cccnc3)n2-c2ccccc2C)nc2cc(C(=O)O)ccc21 | 79µM | - | - | - | - | 25µM
COc1ccc(CC[N@+]2(C)COc3cc4oc(=O)cc(C)c4cc3C2)cc1OC | - | -[11.4 µM] | -[11.4 µM] | -[11 µM] | -[15.4 µM] | -[15.4 µM]
S=C1NC=NC2N=CNC12 (configuration not stated) | - | - | - | - | - | -
O=C(CSc1nnc(C2COc3ccccc3O2)o1)NC1CCCCC1 (configuration not stated) | - | - | - | - | - | -
Cc1ccc(NC(=O)NCCCN2CCOCC2)cc1 | - | - | - | - | - | -
SMILES | TsaE inh | Tau fil binding | Pol III holo inh | Hsp90 Hop PPI | BRCT PPI green | BRCT PPI red
Cc1cccc(C)c1NC(=O)Cn1cnc2c(=O)n(C)c(=O)n(C)c21 | - | - | - | - | - | -
CCCN(CCC)c1nc2ccccc2nc1C(C#N)C(=O)OCCOC (configuration not stated) | - | 1.26µM | - | - | - | -
CCN1C(=O)[C@@H]2[C@H]3C(=CC[C@H]2C1=O)C(=O)[C@H]1OC1[C@H]3O (some centres not stated) | . | . | . | . | -[15.4 µM] | -[15.4 µM]
COc1cc(O)c2c(=O)cc(-c3ccccc3)oc2c1 | - | 31.6µM | - | - | - | -
COCCn1c(=O)c(-c2ccc(F)cc2)nc2cnc(Oc3cccc(Cl)c3)nc21 | - | - | - | - | - | -
Fc1c(F)c(F)c(CSc2nc3ccccc3[nH]2)c(F)c1F | - | - | - | 4µM | - | -
COc1cc2c(cc1OC)-c1c(OC)c(OC)cc3ccnc(c13)C2=O | - | 32µM | ? | ? | - | -
NC(=O)[C@@H]1CCCN1Cc1ccc2c(c1)OCO2 | - | -[11.4 µM] | -[11.4 µM] | -[11 µM] | -[15.4 µM] | -[15.4 µM]
CCC(CC)COC(=O)C(C#N)c1nc2ccccc2nc1N1CCN(CC)CC1 (configuration not stated) | - | 1.3µM | - | - | - | -
O=C(c1cc2nc(-c3ccco3)cc(C(F)(F)F)n2n1)N1CCN(c2ccccn2)CC1 | - | 25µM | - | - | - | -
CC(C)c1nnc(NC(=O)c2cccs2)s1 | - | - | - | ? | - | -
Cn1c(C(=O)NCCCN2CCCCCC2)cc2c(=O)n(C)c3ccccc3c21 | - | - | 7.94µM | -[2.3 µM] | - | -
O=c1cc(-c2ccccc2)c2ccc(O)c(CN3CCCCC3)c2o1 | - | - | - | - | - | -
Cc1nn2c(c1-c1ccccc1)NC1=C(C(=O)CCC1)C2c1cccnc1 (configuration not stated) | - | - | - | - | - | -
Cc1cccc(N2CCN(C(=O)C3CCN(S(=O)(=O)c4cccc5nsnc45)CC3)CC2C)c1 (configuration not stated) | - | 25µM | - | - | - | -
C=CC(C1=CC(=O)C(OC)=C(OC)C1=O)c1ccccc1 (configuration not stated) | . | . | . | . | - | -
CN(C)c1ncc2nc(-c3ccccc3)c(=O)n(C3CC3)c2n1 | - | - | - | 20µM | - | -
CC(C)(C)C(=O)/C=C(\N)c1ccccn1 | - | - | - | ? | - | -
O=C(c1cc2nc(-c3ccco3)cc(C(F)(F)F)n2n1)N1CCCc2ccccc21 | - | - | - | - | - | -
COc1ccc(CNC(=O)C(C#N)c2nc3ccccc3nc2N2CCCC2)cc1 (configuration not stated) | - | - | - | - | - | -

High-throughput results from PubChem.
